Measured values from PubChem BioAssay (Tox21).
Results filed as inconclusive are left out. A call without a number means that no potency is given here. Activity calls are given as the source filed them. Calls follow the shape of the dose curve; as a rule, active = well fitted curve in the direction sought with a large enough effect in the repeat runs; inconclusive = weak or mixed curves; inactive = no such curve, though single readings can be large; an effect the other way counts as inactive or inconclusive.

What was measured:
[1] = A CellTox Green Cytotoxicity Assay to monitor cytotoxicity in HEK293 cells - 8 hour (AID 1224884); conditions: CellTox Green fluorescence; series mostly up to 76.8 µM; also: nearly all actives have a fitted effect of over 35% in size
Summary of the method: (§1)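 HEK293 cells premixed with CellTox Green dye were seeded at 600 cells/well and left 5 h at 37 C/5% CO2 before pin transfer of 23 nL compound in DMSO. Fluorescence from dye bound to dead-cell DNA was read during 40 h treatment.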

[2] = qHTS RealTime-Glo MT Cell Viability Assay in HepG2 cells - 16 hour (AID 1224885); conditions: RealTime-Glo luminescence; series mostly up to 76.8 µM; also: nearly all actives have a fitted effect of over 50% in size
Summary of the method: (§2)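 Viability was tracked continuously by NanoLuc luminescence from prosubstrate reduced by living HepG2 cells, at successive time points over 40 h of compound exposure. Cells with reagent were preincubated 5 h at 37 °C before compound addition.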

[3] = qHTS RealTime-Glo MT Cell Viability Assay in HEK293 cells - 24 hour (AID 1224886); conditions: RealTime-Glo luminescence; series mostly up to 76.8 µM; also: nearly all actives have a fitted effect of over 50% in size; also: potency is read from the fitted curve at half-maximal effect
Summary of the method: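 Viability tracked continuously by luminescence as live cells reduce a prosubstrate for NanoLuc; HEK293 cells preincubated 5 h, compound-treated at 37 C, and read at 0, 8, 16, 24, 32 and 40 h.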

[4] = qHTS RealTime-Glo MT Cell Viability Assay in HEK293 cells - 8 hour (AID 1224887); conditions: RealTime-Glo luminescence; series mostly up to 76.8 µM; also: nearly all actives have a fitted effect of over 50% in size; also: potency is read from the fitted curve at half-maximal effect
Summary of the method: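 HEK293 cells mixed with RealTime-Glo reagents (NanoLuc plus cell-permeant prosubstrate) at 600 cells/well, preincubated 5 h at 37 C/5% CO2, then given 23 nL compound in DMSO. Nonlytic luminescence from viable cells was read at 0, 8, 16, 24, 32 and 40 h.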

[5] = A CellTox Green Cytotoxicity Assay to monitor cytotoxicity in HEK293 cells - 16 hour (AID 1224888); conditions: CellTox Green fluorescence; series mostly up to 76.8 µM; also: nearly all actives have a fitted effect of over 35% in size
Summary of the method: as §1

[6] = qHTS RealTime-Glo MT Cell Viability Assay in HepG2 cells - 0 hour (AID 1224889); conditions: RealTime-Glo luminescence; series mostly up to 76.8 µM; also: nearly all actives have a fitted effect of over 50% in size
Summary of the method: as §2

[7] = qHTS assay to identify small molecule antagonists of the estrogen receptor alpha (ER-alpha) signaling pathway using the BG1 cell line in the presence of 0.1 nM 17-beta-estradiol - cell viability counter screen (AID 1259241); conditions: VM7Luc4E2 (BG1) viability, CellTiter-Fluor protease, 22 h, 0.1 nM estradiol agonist added; series mostly up to 92.4 µM; also: nearly all actives have a fitted effect of over 40% in size
Summary of the method: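 Viability in VM7Luc4E2 cells after 22 hr compound exposure under 0.1 nM 17beta-estradiol stimulation, by CellTiter-Fluor.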

[8] = A CellTox Green Cytotoxicity Assay to monitor cytotoxicity in HepG2 cells - 0 hour (AID 1224882); conditions: CellTox Green fluorescence; series mostly up to 76.8 µM; also: nearly all actives have a fitted effect of over 35% in size
Summary of the method: (§3)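 HepG2 cells were seeded together with the CellTox Green dye at 600 cells/well, left 5 h at 37 C/5% CO2, then given compounds in DMSO. Fluorescence from dye bound to dead-cell DNA was read repeatedly over 40 h of treatment at 37 C.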

[9] = A CellTox Green Cytotoxicity Assay to monitor cytotoxicity in HepG2 cells - 8 hour (AID 1224890); conditions: CellTox Green fluorescence; series mostly up to 76.8 µM; also: nearly all actives have a fitted effect of over 45% in size
Summary of the method: as §3

Row | Compound | Potency [1] | Potency [2] | Potency [3] | Potency [4] | Potency [5] | Potency [6] | Potency [7] | Potency [8] | Potency [9]
1 | O=C(NCC1CN(c2ccc(N3CCOCC3=O)cc2)C(=O)O1)c1ccc(Cl)s1 (centres undefined) | inactive | inactive | inactive | inactive | inactive | inactive | inactive | – | –
2 | CN(C)c1ccc(C(c2ccccc2)c2ccc(N(C)C)cc2)cc1 | inactive | – | – | inactive | – | inactive | inactive | inactive | inactive
3 | CCCNCC(O)COc1ccccc1C(=O)CCc1ccccc1 (centres undefined) | inactive | – | 2130 nM (active) | 2130 nM (active) | inactive | inactive | inactive | inactive | inactive
4 | CNCCCN1c2ccccc2CCc2ccccc21 | inactive | inactive | – | inactive | inactive | inactive | inactive | inactive | inactive
5 | O=C(O)C(S)C(S)C(=O)O (centres undefined) | inactive | – | inactive | inactive | inactive | inactive | inactive | inactive | –
6 | ClCCOCCOCCCl | inactive | – | inactive | inactive | inactive | inactive | inactive | inactive | inactive
